Experimental data reported in PubChem BioAssay (Tox21).
Values without a mark were called inactive. Records with an inconclusive call do not appear. Where a call stands in place of a potency, no number is given. Active and inactive are the calls of the source. Unless noted, calls come from the whole dose curve; as a rule, active = well fitted curve in the direction sought with a large enough effect in the repeat runs; inconclusive = weak or mixed curves; inactive = no such curve, though single readings can be large; an effect the other way counts as inactive or inconclusive.

Assays:
[1] = qHTS assay to identify small molecule antagonists of the TGF-beta/Smad signaling pathway - cell viability counter screen (AID 1346824); note: nearly all actives have a fitted effect of over 50% in size
Outline: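 SBE-bla HEK 293T cells, incubated overnight, then compound plus 0.25 ng/mL TGF-beta1 (stock added) for 5 hr at 37 C. Viability was read in the same wells by CellTiter-Glo luminescence after 30 min at room temperature.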

[2] = qHTS assay to identify small molecule agonists of the TGF-beta/Smad signaling pathway - cell viability counter screen (AID 1346829); note: top concentration of the series differs between compounds; nearly all actives have a fitted effect of over 45% in size
Outline: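 Cytotoxicity counter screen: CellTiter-Glo luminescence (30 min, room temperature) measured in the SBE-bla HEK 293T reporter wells after 5 hr compound treatment at 37 C and the 2 hr substrate step.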

[3] = target: Thyrotropin-releasing hormone receptor (Homo sapiens) (UniProt P34981); test: qHTS assay to identify small molecule antagonists of the thyrotropin-releasing hormone receptor (TRHR) signaling pathway (AID 1346877; active = well fitted inhibition curve with a large enough effect in the repeat runs, not every such curve was filed as active; note: series mostly up to about 51 µM)
Outline: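 HEK293/TRHR cells, 18 h, 37 °C; Ca2+ dye 2 h; cpd 5 min RT; TRH 1 nM final; fluorescence read 3 min, 1 s intervals; 15 concs, triplicate.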

[4] = target: Thyrotropin-releasing hormone receptor (Homo sapiens) (UniProt P34981); test: qHTS assay to identify small molecule agonists of the thyrotropin-releasing hormone receptor (TRHR) signaling pathway (AID 1346891; calls by dose curve;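 note: HEK293 cells expressing TRHR with calcium dye readout; series mostly up to about 58 µM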)
Outline: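 Overnight-plated (18 h, 37 °C, 5% CO2) TRHR-Hek293 cells; 2 h calcium dye at 37 °C; compound in DMSO; 3-min kinetic fluorescence read.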

[5] = Human pregnane X receptor (PXR) small molecule agonists, qHTS cell viability counter screen (AID 1346977); note: nearly all actives have a fitted effect of over 50% in size
Outline: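 After a 5hr pre-incubation, PXR-Luc HepG2 cells received compounds plus positive control in DMSO and were kept 24hr at 37C. Cell viability was quantified by fluorescence from CellTiter-Fluor added for the final hour.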

[6] = Caspase-3/7 induction in HepG2 cells by small molecules, qHTS assay (AID 1346978); note: nearly all actives have a fitted effect of over 15% in size
Outline: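 Wild-type HepG2 cells, 2,000/well, settled 5 hr at 37 C and 5% CO2, then compound-treated for 17 hr; caspase-3/7 activity read by luminescent Caspase-Glo 3/7 after 30 min at room temperature.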

[7] = Caspase-3/7 induction in CHO-K1 cells by small molecules, qHTS cell viability counter screen (AID 1346979); note: nearly all actives have a fitted effect of over 35% in size
Outline: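 Multiplexed with Caspase-Glo 3/7 in CHO-K1 cells, this counter screen added CellTiter-Fluor after 16hr of compound exposure and recorded fluorescence 1hr later.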

[8] = Caspase-3/7 induction in CHO-K1 cells by small molecules, qHTS assay (AID 1346980); note: nearly all actives have a fitted effect of over 15% in size
Outline: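 Wild-type CHO-K1 cells exposed to compounds for 17hr at 37 C, 5% CO2. Caspase-3/7 activity then measured by Caspase-Glo 3/7 luminescence after 30min at room temperature.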

[9] = Caspase-3/7 induction in HepG2 cells by small molecules, qHTS cell viability counter screen (AID 1346981); note: series mostly up to about 92 µM; nearly all actives have a fitted effect of over 30% in size
Outline: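 Fluorescence read-out of live-cell protease activity (CellTiter-Fluor) after 1 hr with reagent. This was measured in the same wells as the caspase-3/7 luminescence, on HepG2 cells exposed to DMSO-dissolved compounds for 16 hr at 37 C.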

[10] = target: Nuclear receptor subfamily 1 group I member 2 (Homo sapiens) (UniProt O75469); test: Human pregnane X receptor (PXR) small molecule agonists, qHTS assay (AID 1346982); note: nearly all actives have a fitted effect of over 35% in size; note: potency is the fitted concentration of half-maximal effect
Outline: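 HepG2 PXR-Luc reporter line, 5% charcoal-stripped FBS; 5 hr pre-incubation, compound (DMSO) 24 hr at 37 C/5% CO2; ONE-Glo 30 min RT; luminescence read-out.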

[11] = target: Cytochrome P450 2D6 (Homo sapiens) (UniProt P10635); test: Cytochrome P450 Family 2 Subfamily D Member 6 (CYP2D6) small molecule antagonists: luciferase reporter qHTS assay (AID 1671196); note: nearly all actives have a fitted effect of over 50% in size; note: potency is the fitted concentration of half-maximal effect
Outline: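 Luminogenic proluciferin substrate, CYP2D6 enzyme; 10 min RT preincubation with compound, NADPH regeneration system added, 1 h RT. Stop/detection reagent, 20 min RT, luminescence read (RLU). Signal proportional to CYP activity.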

[12] = target: Cytochrome P450 2C19 (Homo sapiens) (UniProt P33261); test: Cytochrome P450 Family 2 Subfamily C Member 19 (CYP2C19) small molecule antagonists: luciferase reporter qHTS assay (AID 1671197); note: nearly all actives have a fitted effect of over 65% in size; note: potency is the fitted concentration of half-maximal effect
Outline: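 Luminescent readout of CYP2C19 activity: luciferin product detected 20 min after adding detection reagent. Before that, compound and enzyme-substrate mix preincubated 10 min at room temperature; NADPH-regenerating system started a 1 h, 37C reaction. Ketoconazole as positive control.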

[13] = target: Cytochrome P450 2C9 (Homo sapiens) (UniProt P11712); test: Cytochrome P450 Family 2 Subfamily C Member 9 (CYP2C9) small molecule antagonists: luciferase reporter qHTS assay (AID 1671198); note: nearly all actives have a fitted effect of over 50% in size; note: potency is the fitted concentration of half-maximal effect
Outline: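 P450-Glo proluciferin substrate with CYP2C9 enzyme; 10 min RT preincubation, then NADPH regeneration 1 h at 37C; luciferin detection reagent 20 min RT, luminescence in relative luminescence units.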

[14] = target: Voltage-gated inwardly rectifying potassium channel KCNH2 (Homo sapiens) (UniProt Q12809); test: Human Ether-a-go-go-Related Gene (hERG) channel small molecule antagonists: fluorescence cell-based qHTS assay (AID 1671200)
Outline: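 Cell line hERG-U2OS; dye FluxOR II, 1 h RT dark; Tl+ stimulus; ex 480/em 540 nm, read each second for 2 min.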

[15] = target: Cytochrome P450 3A4 (Homo sapiens) (UniProt P08684); test: Cytochrome P450 Family 3 Subfamily A Member 4 (CYP3A4) small molecule antagonists: luciferase reporter qHTS assay (AID 1671201); note: nearly all actives have a fitted effect of over 50% in size; note: potency is the fitted concentration of half-maximal effect
Outline: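 Room-temperature assay throughout: 10 min compound–enzyme/substrate preincubation, 1 h reaction after NADPH regeneration solution, 20 min detection. Luciferin formed from proluciferin substrate is quantified by luminescence.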

[16] = qHTS assay to identify small molecule agonists of the TGF-beta/Smad signaling pathway (AID 1346859; active = well fitted activation curve with a large enough effect in the signal ratio in the repeat runs, not every such curve was filed as active; the % refers to the signal ratio; note: series mostly up to about 77 µM)
Outline: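 Beta-lactamase reporter activity downstream of Smad binding elements was measured in stably transfected HEK 293T cells; compounds were incubated for 5 hr, substrate for 2 hr at room temperature.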

[17] = target: Nuclear receptor subfamily 1 group I member 2 (Homo sapiens) (UniProt O75469); test: CYP3A4 induction through human pregnane X receptor (PXR) by small molecules, qHTS assay (AID 1346984); note: nearly all actives have a fitted effect of over 40% in size
Outline: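 HepG2-derived DPX-2 line carrying PXR plus a CYP3A4-promoter luciferase reporter; cells plated 5 hr, compound-exposed 24 hr at 37C. CYP3A4 activity probed with 3uM (final) Luciferin-IPA for 3hr, then luciferase read after One-Glo.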

[18] = target: Nuclear receptor subfamily 1 group I member 2 (Homo sapiens) (UniProt O75469); test: Human pregnane X receptor (PXR) activation by small molecules, qHTS assay (AID 1346985); note: nearly all actives have a fitted effect of over 40% in size
Outline: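 DPX-2 cells (HepG2 co-transfected with a PXR response element and a CYP3A4-promoter luciferase construct) were seeded at 2,000 per well, rested 5 hr at 37C, then exposed to DMSO-dissolved compounds for 24 hr. Activation was read as luciferase luminescence.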

[19] = target: Cytochrome P450 1A2 (Homo sapiens) (UniProt P05177); test: Cytochrome P450 Family 1 Subfamily A Member 2 (CYP1A2) small molecule antagonists: luciferase reporter qHTS assay (AID 1671199); note: nearly all actives have a fitted effect of over 50% in size; note: potency is the fitted concentration of half-maximal effect
Outline: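 Luminescence readout (relative luminescence units) after luciferin detection reagent, 20 min RT. Preceded by 1 h room-temperature CYP1A2 reaction with NADPH regeneration solution following 10 min compound preincubation with enzyme and proluciferin substrate. Furafylline positive control.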

Sequence of Cytochrome P450 1A2 (Homo sapiens) (P05177 whole entry, looked up): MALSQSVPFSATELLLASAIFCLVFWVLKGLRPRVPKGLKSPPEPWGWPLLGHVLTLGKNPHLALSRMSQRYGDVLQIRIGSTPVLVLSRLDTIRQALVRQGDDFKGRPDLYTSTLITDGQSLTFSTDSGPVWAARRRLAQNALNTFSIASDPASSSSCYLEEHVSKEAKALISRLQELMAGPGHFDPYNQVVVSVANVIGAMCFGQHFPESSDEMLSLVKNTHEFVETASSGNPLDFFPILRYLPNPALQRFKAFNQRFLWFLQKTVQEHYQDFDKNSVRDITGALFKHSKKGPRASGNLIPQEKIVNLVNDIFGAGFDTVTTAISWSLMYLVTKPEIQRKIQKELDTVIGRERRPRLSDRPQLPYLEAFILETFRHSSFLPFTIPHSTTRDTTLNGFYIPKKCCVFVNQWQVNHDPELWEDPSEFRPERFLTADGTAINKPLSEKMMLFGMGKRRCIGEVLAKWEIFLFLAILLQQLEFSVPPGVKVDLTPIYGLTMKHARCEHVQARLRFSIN
Sequence of Voltage-gated inwardly rectifying potassium channel KCNH2 (Homo sapiens) (Q12809 whole entry, looked up): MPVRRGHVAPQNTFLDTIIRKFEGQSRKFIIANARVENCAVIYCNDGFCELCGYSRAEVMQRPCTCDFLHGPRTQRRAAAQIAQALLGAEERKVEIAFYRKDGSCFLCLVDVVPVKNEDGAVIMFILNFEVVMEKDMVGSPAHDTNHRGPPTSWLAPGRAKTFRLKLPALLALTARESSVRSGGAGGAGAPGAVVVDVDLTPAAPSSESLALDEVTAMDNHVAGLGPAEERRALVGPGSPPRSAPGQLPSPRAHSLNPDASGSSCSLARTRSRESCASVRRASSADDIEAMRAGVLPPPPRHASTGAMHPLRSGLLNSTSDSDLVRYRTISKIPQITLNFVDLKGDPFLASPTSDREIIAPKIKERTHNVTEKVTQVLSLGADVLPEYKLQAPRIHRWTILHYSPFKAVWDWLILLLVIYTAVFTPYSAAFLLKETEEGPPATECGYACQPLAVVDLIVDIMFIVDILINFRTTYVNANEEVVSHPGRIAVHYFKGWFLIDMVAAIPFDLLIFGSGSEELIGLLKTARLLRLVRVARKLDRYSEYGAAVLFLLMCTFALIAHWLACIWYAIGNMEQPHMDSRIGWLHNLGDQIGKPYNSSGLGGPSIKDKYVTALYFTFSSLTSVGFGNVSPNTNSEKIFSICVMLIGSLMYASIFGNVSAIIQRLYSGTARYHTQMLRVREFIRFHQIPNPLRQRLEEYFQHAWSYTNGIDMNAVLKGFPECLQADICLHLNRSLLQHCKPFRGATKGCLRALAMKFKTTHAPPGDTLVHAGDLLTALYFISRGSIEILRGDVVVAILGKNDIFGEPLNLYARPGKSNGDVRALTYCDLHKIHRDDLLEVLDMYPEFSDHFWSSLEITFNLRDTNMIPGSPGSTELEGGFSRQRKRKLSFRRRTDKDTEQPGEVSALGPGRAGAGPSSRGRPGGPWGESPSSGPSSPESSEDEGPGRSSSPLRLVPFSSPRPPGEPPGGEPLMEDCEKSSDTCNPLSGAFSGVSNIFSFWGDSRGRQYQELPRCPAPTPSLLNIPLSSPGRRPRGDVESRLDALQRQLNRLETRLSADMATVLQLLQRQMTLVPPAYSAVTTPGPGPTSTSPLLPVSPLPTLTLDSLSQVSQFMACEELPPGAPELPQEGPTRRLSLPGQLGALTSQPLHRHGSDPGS
Sequence of Cytochrome P450 3A4 (Homo sapiens) (P08684 whole entry, looked up): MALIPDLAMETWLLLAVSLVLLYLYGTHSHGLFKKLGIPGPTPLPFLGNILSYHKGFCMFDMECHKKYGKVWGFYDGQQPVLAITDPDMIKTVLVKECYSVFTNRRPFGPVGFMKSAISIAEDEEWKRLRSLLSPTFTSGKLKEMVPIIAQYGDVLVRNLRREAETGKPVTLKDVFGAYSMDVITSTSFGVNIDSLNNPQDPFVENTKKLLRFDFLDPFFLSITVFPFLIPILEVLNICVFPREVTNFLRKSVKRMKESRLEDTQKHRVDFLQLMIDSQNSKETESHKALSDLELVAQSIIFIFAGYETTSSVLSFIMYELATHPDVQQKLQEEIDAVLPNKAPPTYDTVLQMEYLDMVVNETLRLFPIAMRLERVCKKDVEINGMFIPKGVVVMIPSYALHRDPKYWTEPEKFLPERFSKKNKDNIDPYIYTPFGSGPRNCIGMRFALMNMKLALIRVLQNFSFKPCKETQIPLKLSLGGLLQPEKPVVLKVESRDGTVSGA
Sequence of Cytochrome P450 2C19 (Homo sapiens) (P33261 whole entry, looked up): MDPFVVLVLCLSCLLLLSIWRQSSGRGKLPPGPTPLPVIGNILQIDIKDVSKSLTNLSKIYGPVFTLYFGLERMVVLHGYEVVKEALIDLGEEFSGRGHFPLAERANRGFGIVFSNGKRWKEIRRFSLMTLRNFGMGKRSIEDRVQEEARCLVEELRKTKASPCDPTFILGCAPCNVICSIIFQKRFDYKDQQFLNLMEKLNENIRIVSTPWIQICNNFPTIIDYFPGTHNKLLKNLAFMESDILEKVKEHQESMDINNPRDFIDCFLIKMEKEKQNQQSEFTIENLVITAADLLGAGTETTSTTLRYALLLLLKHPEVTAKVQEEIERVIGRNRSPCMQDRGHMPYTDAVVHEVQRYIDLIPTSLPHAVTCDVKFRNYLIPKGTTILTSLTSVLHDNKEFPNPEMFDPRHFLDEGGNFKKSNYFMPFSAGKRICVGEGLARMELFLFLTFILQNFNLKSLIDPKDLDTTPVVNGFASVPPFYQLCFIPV
Sequence of Cytochrome P450 2D6 (Homo sapiens) (P10635 whole entry, looked up): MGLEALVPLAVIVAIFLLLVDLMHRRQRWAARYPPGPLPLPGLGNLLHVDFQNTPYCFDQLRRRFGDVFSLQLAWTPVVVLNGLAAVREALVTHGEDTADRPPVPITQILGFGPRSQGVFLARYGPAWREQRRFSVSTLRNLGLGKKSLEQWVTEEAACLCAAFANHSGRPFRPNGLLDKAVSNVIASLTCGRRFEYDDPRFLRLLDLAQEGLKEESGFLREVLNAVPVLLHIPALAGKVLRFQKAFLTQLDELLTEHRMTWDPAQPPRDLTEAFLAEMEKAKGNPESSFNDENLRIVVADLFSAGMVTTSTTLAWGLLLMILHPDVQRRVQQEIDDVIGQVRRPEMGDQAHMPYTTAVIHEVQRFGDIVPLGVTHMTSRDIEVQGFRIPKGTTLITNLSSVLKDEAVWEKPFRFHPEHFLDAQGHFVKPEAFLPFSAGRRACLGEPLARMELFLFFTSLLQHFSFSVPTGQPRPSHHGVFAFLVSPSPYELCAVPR
Sequence of Cytochrome P450 2C9 (Homo sapiens) (P11712 whole entry, looked up): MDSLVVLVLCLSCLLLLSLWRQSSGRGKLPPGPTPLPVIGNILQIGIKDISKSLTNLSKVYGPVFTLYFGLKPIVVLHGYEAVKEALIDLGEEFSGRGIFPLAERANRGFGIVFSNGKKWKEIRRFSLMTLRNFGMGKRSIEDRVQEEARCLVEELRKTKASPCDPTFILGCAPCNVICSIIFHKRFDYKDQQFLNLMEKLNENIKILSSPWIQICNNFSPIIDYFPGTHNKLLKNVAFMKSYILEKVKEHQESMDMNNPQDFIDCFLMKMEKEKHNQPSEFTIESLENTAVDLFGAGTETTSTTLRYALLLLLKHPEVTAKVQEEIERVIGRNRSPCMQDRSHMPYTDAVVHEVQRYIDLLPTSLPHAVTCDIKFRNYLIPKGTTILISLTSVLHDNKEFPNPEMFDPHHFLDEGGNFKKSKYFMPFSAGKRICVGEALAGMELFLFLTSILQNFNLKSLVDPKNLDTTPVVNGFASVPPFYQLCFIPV
Sequence of Thyrotropin-releasing hormone receptor (Homo sapiens) (P34981 whole entry, looked up): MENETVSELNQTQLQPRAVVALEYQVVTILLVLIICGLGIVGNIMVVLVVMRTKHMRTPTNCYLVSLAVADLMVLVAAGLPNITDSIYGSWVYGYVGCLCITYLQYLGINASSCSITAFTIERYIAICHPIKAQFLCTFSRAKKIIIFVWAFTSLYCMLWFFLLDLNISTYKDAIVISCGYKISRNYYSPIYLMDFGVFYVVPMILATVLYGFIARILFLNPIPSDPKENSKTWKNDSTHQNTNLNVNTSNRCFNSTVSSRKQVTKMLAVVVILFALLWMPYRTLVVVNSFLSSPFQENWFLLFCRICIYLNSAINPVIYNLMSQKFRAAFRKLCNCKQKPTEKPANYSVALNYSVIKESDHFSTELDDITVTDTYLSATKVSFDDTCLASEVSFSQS
Sequence of Nuclear receptor subfamily 1 group I member 2 (Homo sapiens) (O75469 whole entry, looked up): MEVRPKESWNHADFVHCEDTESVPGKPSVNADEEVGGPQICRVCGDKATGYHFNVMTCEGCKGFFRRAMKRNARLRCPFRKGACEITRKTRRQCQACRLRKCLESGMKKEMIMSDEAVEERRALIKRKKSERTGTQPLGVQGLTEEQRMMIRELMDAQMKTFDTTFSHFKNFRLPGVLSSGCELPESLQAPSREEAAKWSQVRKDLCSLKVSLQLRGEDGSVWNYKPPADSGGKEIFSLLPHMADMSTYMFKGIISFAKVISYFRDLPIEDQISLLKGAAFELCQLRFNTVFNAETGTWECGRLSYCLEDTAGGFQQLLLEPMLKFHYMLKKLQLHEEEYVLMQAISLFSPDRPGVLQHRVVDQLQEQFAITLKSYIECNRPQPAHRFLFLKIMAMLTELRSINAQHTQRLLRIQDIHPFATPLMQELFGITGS

SMILES	outcome [1]	outcome [2]	outcome [3]	outcome [4]	outcome [5]	outcome [6]	Potency [7]	outcome [8]	outcome [9]	Potency [10]	Potency [11]	Potency [12]	Potency [13]	Potency [14]	Potency [15]	outcome [16]	Potency [17]	Potency [18]	Potency [19]
CC(CO)(CO)CO	inactive	inactive	inactive	inactive	inactive	inactive	inactive	inactive	inactive	inactive	28.6 µM (active)	inactive	inactive	inactive	inactive	–	–	–	–
NCC1(Cc2noc(=O)[nH]2)CCCCC1	inactive	inactive	–	–	inactive	inactive	inactive	inactive	inactive	inactive	inactive	–	–	inactive	inactive	inactive	–	–	–
CCNC(=O)NCc1cccc(Cl)c1	inactive	inactive	–	–	inactive	–	inactive	inactive	–	inactive	inactive	inactive	inactive	inactive	–	inactive	inactive	inactive	inactive
CCCCOCCOC(=O)COc1ccc(Cl)cc1Cl	inactive	inactive	–	–	inactive	–	–	inactive	inactive	inactive	inactive	79.6 µM (active)	–	inactive	inactive	inactive	–	–	20 µM (active)
CC/C(C)=N\O[Si](C)(O/N=C(\C)CC)O/N=C(\C)CC	inactive	inactive	–	–	inactive	inactive	inactive	inactive	–	inactive	32.1 µM (active)	22.8 µM (active)	–	inactive	12.8 µM (active)	inactive	–	–	40.5 µM (active)
C=C(C)c1cccc(C(C)(C)N=C=O)c1	inactive	inactive	–	–	inactive	inactive	inactive	inactive	inactive	4.33 µM (active)	–	17.8 µM (active)	15.9 µM (active)	inactive	–	inactive	–	–	–
CN(C)CCCCl	inactive	inactive	inactive	inactive	inactive	inactive	inactive	inactive	inactive	inactive	inactive	inactive	inactive	inactive	inactive	–	–	–	inactive
CCO	inactive	inactive	inactive	inactive	inactive	inactive	inactive	inactive	inactive	inactive	inactive	inactive	inactive	–	inactive	–	–	–	–
CCC(C)C(=O)OCCc1ccccc1 (stereo not given)	inactive	inactive	inactive	inactive	inactive	inactive	inactive	inactive	inactive	inactive	–	inactive	inactive	inactive	–	–	–	–	inactive
Nc1nnnn1-c1ccccc1	inactive	inactive	–	–	inactive	–	inactive	inactive	inactive	inactive	inactive	inactive	inactive	inactive	inactive	inactive	–	–	–
c1ccc2cnccc2c1	inactive	inactive	–	–	inactive	inactive	inactive	inactive	inactive	–	35.6 µM (active)	inactive	inactive	–	–	inactive	–	–	–
CCCC(=O)Nc1ccc(OCC(O)CNC(C)C)c(C(C)=O)c1 (stereo not given)	inactive	inactive	–	–	inactive	–	inactive	inactive	inactive	inactive	–	inactive	–	inactive	inactive	inactive	inactive	inactive	–
C=C(C)[C@@H]1CC=C(C)CC1	inactive	inactive	–	–	inactive	–	inactive	inactive	inactive	inactive	inactive	inactive	inactive	inactive	inactive	inactive	–	–	–
O=C(O)[C@H](O)c1ccccc1	inactive	inactive	inactive	inactive	inactive	inactive	inactive	inactive	inactive	inactive	inactive	–	inactive	–	inactive	–	inactive	inactive	inactive
CCOc1ccccc1OCC1CNCCO1 (stereo not given)	inactive	inactive	–	–	inactive	–	inactive	inactive	inactive	inactive	–	inactive	inactive	inactive	–	inactive	–	–	0.575 µM (active)
Cc1ccc2c(c1)C(=O)c1ccccc1C2=O	inactive	inactive	–	–	inactive	inactive	inactive	inactive	inactive	15.3 µM (active)	–	11.2 µM (active)	12.6 µM (active)	inactive	–	inactive	–	–	–
Cc1ccnc(N)c1	inactive	inactive	–	–	inactive	inactive	–	inactive	–	inactive	inactive	inactive	inactive	inactive	inactive	inactive	–	–	inactive
O=NN(CCCl)C(=O)NC1CCCCC1	inactive	inactive	inactive	inactive	inactive	inactive	inactive	inactive	inactive	inactive	inactive	inactive	inactive	inactive	inactive	–	inactive	inactive	–
CC1=C(C(=O)O)N2C(=O)[C@@H](NC(=O)[C@H](N)C3=CCC=CC3)[C@H]2SC1	inactive	inactive	–	–	inactive	inactive	inactive	inactive	inactive	inactive	–	–	inactive	inactive	inactive	inactive	–	–	inactive
